In PubChem BioAssay AID485360 (National Center for Advancing Translational Sciences (NCATS), 2010):
Out of some 230,000 compounds screened, about 1,500 (0.65%) were called active. A call without a number means that no potency is given here. Not shown: some 3% with an inconclusive outcome. For the sample, actives were picked, then their nearest neighbours and some compounds at random. Unmarked numbers belong to inactive results. Calls follow the shape of the dose curve; as a rule, active = well fitted inhibition curve with a large enough effect; inconclusive = small, poorly fitted or top-dose-only effect; inactive = no such curve, though single readings can be large or run the other way.

These molecules were tested against Lethal(3)malignant brain tumor-like protein 1 (Homo sapiens) (UniProt Q9Y468) (assay: qHTS Assay for the Inhibitors of L3MBTL1). Details: AlphaScreen L3MBTL1–H3K9me1 peptide binding; series mostly up to 57.1 µM.
Chain of Lethal(3)malignant brain tumor-like protein 1 (Homo sapiens) (Q9Y468 whole entry, looked up): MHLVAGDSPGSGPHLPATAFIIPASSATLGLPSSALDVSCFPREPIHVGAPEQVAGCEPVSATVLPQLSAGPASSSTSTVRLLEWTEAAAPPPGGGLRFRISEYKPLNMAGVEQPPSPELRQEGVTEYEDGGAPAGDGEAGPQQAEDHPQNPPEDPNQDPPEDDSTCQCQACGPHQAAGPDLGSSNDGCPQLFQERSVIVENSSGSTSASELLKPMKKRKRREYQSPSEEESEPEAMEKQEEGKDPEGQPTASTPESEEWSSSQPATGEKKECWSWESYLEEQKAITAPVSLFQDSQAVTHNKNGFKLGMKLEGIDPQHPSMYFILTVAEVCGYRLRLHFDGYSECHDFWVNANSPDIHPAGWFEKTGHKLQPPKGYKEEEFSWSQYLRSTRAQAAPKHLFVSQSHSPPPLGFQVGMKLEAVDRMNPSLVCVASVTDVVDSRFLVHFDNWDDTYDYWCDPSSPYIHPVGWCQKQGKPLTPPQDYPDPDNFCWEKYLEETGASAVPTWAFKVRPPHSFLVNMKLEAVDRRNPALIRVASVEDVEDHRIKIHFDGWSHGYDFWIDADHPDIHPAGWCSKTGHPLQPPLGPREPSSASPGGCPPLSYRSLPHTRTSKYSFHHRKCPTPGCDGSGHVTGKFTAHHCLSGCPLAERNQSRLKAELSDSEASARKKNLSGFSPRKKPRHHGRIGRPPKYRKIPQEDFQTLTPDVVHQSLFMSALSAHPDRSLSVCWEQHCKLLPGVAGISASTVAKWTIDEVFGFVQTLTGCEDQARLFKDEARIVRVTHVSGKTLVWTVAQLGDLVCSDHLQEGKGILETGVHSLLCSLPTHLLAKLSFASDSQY
Procedure, shortened: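 AlphaScreen proximity signal between nickel-chelate acceptor and streptavidin donor beads (final 10 ug/mL) reports binding of 50 nM L3MBTL1 to 75 nM biotin-H3 K9me1 peptide; complex incubated with compounds 30 min at room temperature; cefsulodin titration as control.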
Also: nearly all actives have a fitted effect of over 60% in size.
Potency is read from the fitted curve at half-maximal effect.

SMILES | Potency | activity, negative = inhibition
COc1ccccc1C(CNC(=O)c1cccc(S(=O)(=O)Nc2ccc(F)cc2)c1)N(C)C (stereo unspecified) | inactive | –
Cc1ccc(/C([O-])=C(/C(=S)NCc2ccco2)[n+]2ccccc2)cc1[N+](=O)[O-] | 10 µM (active) | –
COc1cc2c(-c3ccc4c(c3)OCO4)c(-c3ccsc3)oc(=O)c2cc1OC | inactive | –
COCCCn1c2nc3ccccc3nc2c2c(=O)n(Cc3ccc(Cl)cc3)c(C)nc21 | inactive | –
CC1CN(C(=O)c2ccc([N+](=O)[O-])s2)CC(C)O1 (stereo unspecified) | inactive | –
CC[C@]12c3[nH]c4ccc(OC)cc4c3CCN1C(=O)C(CC(=O)NCCN1CCOCC1)C[C@@H]2C(=O)N1CCN(C(=O)C2CC2)CC1 (stereo partly specified) | inactive | –
CC(=O)C[C@H](O)CC(=O)[C@@H]1OC(=O)[C@@H](C)C/C=C\Cc2ccccc21 | inactive | –
Cn1cc[n+](C)c1COc1ccc(C=O)cc1 | inactive | –
CN(C(=O)CSc1nnc(-c2ccc(C(C)(C)C)cc2)n1C)C1CCS(=O)(=O)C1 (stereo unspecified) | inactive | –
COc1ccc(NC(=O)Nc2ccc3nsnc3c2)cc1 | inactive | –
O=C(Nc1ncccc1O)c1ccc(C(=O)c2ccccc2)cc1 | inactive | –
CCCc1nc2c(c(=O)c3ccccc3n2C)c(=O)n1-c1cc(C)cc(C)c1 | inactive | –
CC(C)(C)OC(=O)NCCCCCNC(=O)c1[nH]cnc1C(=O)Nc1nccs1 | 28.2 µM (active) | –
COc1cc(OC)cc(C(=O)OCC(=O)Nc2ccc(F)cc2F)c1 | inactive | –
CCCCN1C(=O)C(C)=C(C)C1OCCc1ccc(OC)c(OC)c1 (stereo unspecified) | – | 0.955% [at 2.29 µM]
Oc1ccc2ccccc2c1N=Nc1nccs1 | 3.98 µM (active) | –
Cc1cc([N+](=O)[O-])ccc1NC(=O)c1ccc(NC(=O)C(C)C)cc1 | – | -0.242% [at 11.4 µM]
COc1cc(C=NNC(=O)c2cccnc2)ccc1OC(=O)c1ccccc1F | inactive | –
Cc1ccsc1C(=O)N/N=C/c1ccc([N+](=O)[O-])cc1 | inactive | –
Oc1ccc(N=Nc2nccs2)c(O)c1 | 25.1 µM (active) | –
CCNC(=O)N(CC)C[C@H]1N[C@@](CC)(C(=O)OC)[C@H]2C(=O)N(Cc3ccccc3)C(=O)[C@@H]12 | inactive | –
Cc1nc2ccccc2c(=O)n1Cc1ccc([N+](=O)[O-])cc1 | inactive | –
CC[C@]12c3[nH]c4ccc(Cl)cc4c3CCN1C(=O)[C@@H](CC(=O)NCCN1CCOCC1)C[C@@H]2C(=O)N1CCN(C(=O)C2CC2)CC1 | inactive | –
C=CCOc1c(Br)cc(/C=N\n2nnnc2N)cc1OC | inactive | –

SMILES | Potency | activity, negative = inhibition
O=c1ccc2c(-c3ccccc3S(=O)(=O)O)c3ccc(O)c(O)c3oc-2c1O | 0.251 µM (active) | –
COc1ccc(S(=O)(=O)N2CCCCC2)cc1NC(=O)COc1ccccc1 | inactive | –
CCCCN(C(=O)CCNC(=O)NC12CC3CC(CC(C3)C1)C2)c1c(N)n(CCCC)c(=O)[nH]c1=O | inactive | –
CC(OC(=O)c1ccc([N+](=O)[O-])cc1)C(=O)NCC1CCCCC1 (stereo unspecified) | inactive | –
Cc1ccc(NC(=O)CCNC(=O)c2ccc([N+](=O)[O-])cc2)cc1S(=O)(=O)N1CCOCC1 | inactive | –
CCc1nnc(NC(=O)Cc2cccs2)s1 | inactive | –
Cc1ccc(S(=O)(=O)NCCC(=O)OCC(=O)N(C)c2ccccc2)cc1 | inactive | –
CCOC(=O)/C=c1\s/c(=C\c2ccccc2OC)c(=O)n1CC(=O)N1CCOCC1 | inactive | –
Cn1nnnc1SCC(=O)Nc1cccc(S(=O)(=O)N2CCCCC2)c1 | inactive | –
CCOC(=O)c1c(C)[nH]c(C(=O)NCc2ccccc2OC)c1C | inactive | –
CCOc1c(Br)cc(/C=C2\C(=O)N(CCC#N)N=C2C)cc1OC | 14.1 µM (active) | –
COc1ccc2nc3n(c(=O)c2c1)-c1cc(C)ccc1C(=O)NC3Cc1ccc(O)cc1 (stereo unspecified) | inactive | –
CCCCOC(=O)Nc1nnc(CC(=O)NCc2ccccc2)s1 | inactive | –
CC(=O)c1c(C)[nH]c(C(=O)COc2ccc3c(C)cc(=O)oc3c2)c1C | inactive | –
CCOC(=O)[C@@H]1[C@H]2COc3cc(OC)ccc3[C@@H]2N2C(=O)N(c3cccc(C)c3)C(=O)[C@@]12C | inactive | –
Cc1ccc(S(=O)(=O)CCC(=O)OCC(=O)NCCc2ccc(S(N)(=O)=O)cc2)cc1 | inactive | –
CC(Cc1ccccc1)C(=O)N(C)Cc1ccccc1 (stereo unspecified) | inactive | –
CC1(c2ccccc2)NC(=O)N(CC(=O)N2CC(=O)Nc3ccccc32)C1=O (stereo unspecified) | inactive | –
COc1ccc(C(=O)CSc2nnc(COc3ccccc3)n2Cc2ccco2)cc1 | inactive | –
CC(NC(=O)c1ccccc1C(=O)O)c1ccc(-n2ccnc2)cc1 (stereo unspecified) | inactive | –
O=C(COc1coc(CN2CCN(c3ccccc3)CC2)cc1=O)N1CCc2ccccc21 | inactive | –
Cn1c2ccccc2c(=O)c2c(=O)n(Cc3ccco3)c(COc3ccccc3)nc21 | 12.6 µM (active) | –
Cc1cc(=O)[nH]c(Nc2cccc(Br)c2)n1 | inactive | –
O=c1[nH]c(N2CCOCC2)nc2ccccc12 | inactive | –

SMILES | Potency | activity, negative = inhibition
CC(C)(C)c1cc(C(=O)N/N=C/c2ccc([N+](=O)[O-])s2)n[nH]1 | inactive | –
O=C1CCCC(O)=C1N=Nc1ccc2ncsc2c1 | 25.1 µM (active) | –
CSc1nc(-c2ccco2)nn1C(=O)CCc1ccccc1 | inactive | –
CCOC(=O)N1CCN(C(=O)C(C)NC(=O)c2ccco2)CC1 (stereo unspecified) | inactive | –
Cc1c(C(=O)N/N=C/c2ccccc2)[nH]c2c([N+](=O)[O-])cccc12 | inactive | –
CC(OC(=O)CNC(=O)c1ccc(Cl)c([N+](=O)[O-])c1)C(=O)NCc1ccco1 (stereo unspecified) | inactive | –
COc1ccc2c(C(=O)c3ccc(C)cc3)n(CCC(N)=O)[n+]([O-])c2c1 | inactive | –
COc1ccccc1N1CC(C(=O)NCCN2C(=O)S/C(=C\c3cccnc3)C2=O)CC1=O (stereo unspecified) | inactive | –
CCOc1cccc(NC(=O)CC#N)c1 | – | -26.1% [at 11.4 µM]
CCOC(=O)C(Cc1ccc(N)cc1)N1C(=O)c2ccccc2C1=O (stereo unspecified) | inactive | –
O=C(NCc1ccccn1)c1cc(-c2ccccc2Cl)on1 | inactive | –
CC(C)Cn1c(SCC(=O)Nc2ccc(Cl)cc2F)nc(O)cc1=O | inactive | –
CCOc1cc(/C=N/O)cc(Br)c1OC | inactive | –
CCOc1ccc(NC(=O)CCC(=O)N/N=C/c2ccc([N+](=O)[O-])s2)cc1 | inactive | –
CC(=O)Nc1ccc(C(=O)Nc2cccc(S(=O)(=O)NC3=NCCC3)c2)cc1 | inactive | –
COc1ccc(OCCCC(=O)Nc2cccc(S(=O)(=O)N3CCCCCC3)c2)cc1 | inactive | –
CCOCCOC(=O)C1=C(C)NC(=O)NC1c1ccc2c(c1)OCO2 (stereo unspecified) | inactive | –
Cc1csc(SCC(=O)N(c2ccccc2)C(C)C)n1 | inactive | –
CCCCOC(=O)Nc1nccs1 | 8.91 µM (active) | –
CC(=O)N(O)CCCCCNC(=O)CCC(=O)N(O)CCCCCNC(=O)CCC(=O)N(O)CCCCCNC(=O)CCC(=O)O | inactive | –
O=C(COC(=O)COc1cc(Cl)c(Cl)cc1Cl)NC1CC1 | inactive | –
CCOc1ccc(C(=O)Nc2ccncc2)cc1 | inactive | –
Cc1cc(C(=O)COc2ccccc2Cl)c(C)n1C1CC1 | inactive | –
O=[N+]([O-])c1ccc2c(c1)Nc1nc3ccccc3nc1N2 | inactive | –

SMILES | Potency | activity, negative = inhibition
CCN(C(=O)Cc1nc(N)n[nH]1)C1(C(=O)Nc2ccccc2)CCCCC1 | 11.2 µM (active) | –
C=C1c2c(Cl)ccc(O)c2C(O)=C2C(=O)[C@]3(O)C(O)=C(C(N)=O)C(=O)[C@@H](N(C)C)[C@@H]3[C@@H](O)C12 (stereo partly specified) | 0.447 µM (active) | –
O=C(N/N=C/c1c(Cl)[nH]c2ccccc12)c1sc2ccccc2c1Cl | inactive | –
COc1ccccc1-c1sc2ccccc2c1C#CC1(O)CCCCC1 | inactive | –
Oc1c(C(c2ccccn2)N2CCOCC2)ccc2cccnc12 (stereo unspecified) | 8.91 µM (active) | –
Cn1cccc1/C=C1\SC(=O)N(CC(=O)Nc2ccc(F)cc2)C1=O | inactive | –
N#CCN(C(=O)COC(=O)C1CC2CCCC(C1)C2=O)c1ccccc1 (stereo unspecified) | inactive | –
CCOc1ccccc1/C=c1\sc2nc(-c3ccco3)nn2c1=O | 15.8 µM (active) | –
CCN(CC)C(CNC(=O)CSc1nnnn1-c1cccc(F)c1)c1ccco1 (stereo unspecified) | inactive | –
CCCn1c(C)cc(/C=C(\C#N)C(=O)OCC(=O)N(C)c2c(N)n(Cc3ccccc3)c(=O)[nH]c2=O)c1C | inactive | –
O=C(CCC1CCCCC1)Nc1cc(C(F)(F)F)ccc1N1CCOCC1 | inactive | –
CCOC(=O)N1CCN(C(=O)c2ccccc2SCC(=O)NCC2CCCCC2)CC1 | inactive | –
CC(=O)c1c(C)n(-c2ccc(C)cc2)c2ccc(O)cc12 | inactive | –
CCC(CO)Oc1cc(NC(=O)c2cccc3ccccc23)c2ncn(C(C)C)c2c1 (stereo unspecified) | inactive | –
CCOc1ccc(NC(=O)c2ccc(NC(=O)COC(=O)c3ccc(NC(=O)CC#N)cc3)cc2)cc1 | 1.58 µM (active) | –
COc1ccc(CCNC(=S)N2CCN(S(=O)(=O)c3ccc(F)cc3)CC2)cc1 | inactive | –
CC1(C)Cc2c(C#N)c(SCc3nc4ccccc4[nH]3)nc(N3CCOCC3)c2CO1 | inactive | –
Cc1cccc(N=C2SC(C)CN2C(=O)CN2C(=O)NC3(CCCC3)C2=O)c1 (stereo unspecified) | inactive | –
CCCCC[C@@H]1C=C(C(=O)O)[C@H](c2ccc(C#N)cc2)N1S(=O)(=O)c1ccc(C)cc1 | inactive | –
CC(C)c1ccc(Nc2ncccc2C#N)cc1 | inactive | –
O=C(COC(=O)CSc1ccccc1)Nc1ccc(F)cc1F | inactive | –
Cc1ccc(N=C2NC(=O)/C(=C/C=C/c3ccco3)S2)cc1C | 22.4 µM (active) | –
O=C(COC(=O)c1ccc(O)cc1)Nc1nccs1 | inactive | –
CCn1c(=S)[nH]c2cc(S(=O)(=O)N3CCOCC3)ccc21 | inactive | –

SMILES | Potency | activity, negative = inhibition
COc1ccc(N=C(C)c2sc3ccccc3c2O)cc1 | inactive | –
CC(C)(C)NS(=O)(=O)NC(=O)C1=C(N2CCCC2)COC1=O | inactive | –
COC(=O)[C@]1(C)CCC[C@@]2(C)C3CC[C@]4(OC(C)=O)C[C@@]3(CCC21)CC4=NO (stereo partly specified) | inactive | –
Cc1cc(C)c2nc(-c3ccco3)cc(C(=O)O)c2c1 | 3.16 µM (active) | –
O=C1CSc2ccc(C(=O)NCc3ccccn3)cc2N1 | inactive | –
COc1ccc(NC(=O)Nc2cccc3cccnc23)cc1 | inactive | –
CCCN=C1N(C)C[C@@H]2[C@@H]3C(=O)N(Cc4ccccc4)C(=O)[C@@H]3[C@](C)(C(=O)OC)N12 | inactive | –
COC(=O)c1ccc(CNC(=O)c2ccc(S(=O)(=O)N3CCCCCC3)cc2)cc1 | inactive | –
COc1ccc(-c2nnc(SC(C)C(=O)NC3CC3)o2)cc1 (stereo unspecified) | inactive | –
c1ccc(CSc2nnc(-c3ccco3)c(-c3ccco3)n2)cc1 | 7.94 µM (active) | –
O=S(=O)(c1ccccc1)N1CCC(c2ccccc2)CC1 | inactive | –
Cc1ccccc1NC(=S)NC(=O)Cc1ccc(Cl)cc1 | inactive | –
Cn1ccc(=Nc2ccc(NC(=O)c3ccc(N=c4ccn(C)c5ccc([N+](=O)[O-])cc45)cc3)cc2)cc1 | 25.1 µM (active) | –
Cc1ccc(OCC(=O)NC(C)c2ccccc2)cc1C (stereo unspecified) | inactive | –
O=[N+]([O-])c1cccc(/C([O-])=C(/C(=S)Nc2ccccc2F)[n+]2ccccc2)c1 | inactive | –
O=C(O)c1cccc(N2C(=O)Nc3ccccc3N2O)c1 | inactive | –
O=C1c2ccccc2C(=O)c2c1cccc2N1CCN(Cc2ccccc2)CC1 | 14.1 µM (active) | –
CC(C)(C)c1ccc(NC(=O)NCc2ccco2)cc1 | inactive | –
COc1ccc(Cc2nnc(NC(=O)Cc3cccs3)s2)cc1 | 4.47 µM (active) | –
Cc1ccc(C2(C)NC(=O)N(CC(=O)N3CC(=O)Nc4ccccc43)C2=O)cc1 (stereo unspecified) | inactive | –
